Assay results: PubChem BioAssay (NCATS)
Inconclusive results are not listed. Values without a mark were called inactive. Active and inactive are the calls of the source. Calls follow the shape of the dose curve; as a rule, active = well fitted inhibition curve with a large enough effect; inconclusive = small, poorly fitted or top-dose-only effect; inactive = flat fitted curve, though single readings scatter. Peptide text beside a SMILES is read from it.

Biological target: Ubiquitin carboxyl-terminal hydrolase 1 (Homo sapiens) (UniProt O94782)
Sequence (O94782 whole entry, looked up): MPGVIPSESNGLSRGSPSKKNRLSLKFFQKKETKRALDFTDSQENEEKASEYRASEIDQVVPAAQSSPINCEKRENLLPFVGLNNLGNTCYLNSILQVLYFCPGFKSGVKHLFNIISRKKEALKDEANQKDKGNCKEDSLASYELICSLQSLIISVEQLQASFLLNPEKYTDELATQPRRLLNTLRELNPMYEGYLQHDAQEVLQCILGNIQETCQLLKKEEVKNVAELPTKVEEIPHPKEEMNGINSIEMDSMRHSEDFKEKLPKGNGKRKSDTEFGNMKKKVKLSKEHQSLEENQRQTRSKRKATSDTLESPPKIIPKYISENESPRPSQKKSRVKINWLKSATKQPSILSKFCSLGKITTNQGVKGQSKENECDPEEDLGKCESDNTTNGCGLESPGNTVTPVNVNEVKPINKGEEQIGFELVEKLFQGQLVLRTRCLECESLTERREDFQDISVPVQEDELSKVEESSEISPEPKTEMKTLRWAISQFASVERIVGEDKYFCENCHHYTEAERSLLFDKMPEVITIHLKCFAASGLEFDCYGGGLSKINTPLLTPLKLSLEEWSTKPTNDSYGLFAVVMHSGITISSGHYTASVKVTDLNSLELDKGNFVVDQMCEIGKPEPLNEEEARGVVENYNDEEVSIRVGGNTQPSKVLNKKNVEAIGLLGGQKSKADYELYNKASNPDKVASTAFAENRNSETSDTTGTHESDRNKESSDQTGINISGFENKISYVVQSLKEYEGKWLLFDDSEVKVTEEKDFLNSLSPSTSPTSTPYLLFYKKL
Assay: Inhibitors of USP1/UAF1: Pilot qHTS (AID 504865);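 also: rhodamine fluorescence freed from ubiquitin-rhodamine substrate followed over time; top concentration of the series differs between compounds; nearly all actives have a fitted effect of over 35% in size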
Conditions: purified USP1/UAF1, Ub-rhodamine cleavage fluorescence; series mostly up to 114 µM; activity change, negative = inhibition: at the top concentration
Outline: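 Kinetic fluorescence assay: 1nM USP1/UAF1, 15 min compound preincubation, then 150nM Ub-Rho; 480/540 nm.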
% is scaled to controls: 0 for no effect and ±100 for the full control effect.

SMILES	activity change, negative = inhibition	Potency
CNC[C@@H](O)[C@@H](O)[C@H](O)[C@H](O)CO	-2.57%	
CC(C)[C@H](N)C(=O)OCCOCn1cnc2c(=O)[nH]c(N)nc21	-6.51%	
CCCc1cc(=O)[nH]c(=S)[nH]1		inactive
O=C(NC(Cc1cc(=O)[nH]c2ccccc12)C(=O)O)c1ccc(Cl)cc1 (centres undefined)	-4.67%	
COc1cc(OC)c(C(=O)CCCN2CCCC2)c(OC)c1	3.19% [at 54.9 µM]	
CCCOc1ccc2nc(NC(=O)OC)[nH]c2c1	-2.58%	
COc1c2occc2cc2ccc(=O)oc12		inactive
O=C(OC1C[C@H]2CC[C@@H](C1)[N+]21CCCC1)C(O)(c1ccccc1)c1ccccc1 (some centres undefined)	2.86%	
Cc1cc2c(s1)Nc1ccccc1N=C2N1CCN(C)CC1		inactive
Cc1nc(Nc2ncc(C(=O)Nc3c(C)cccc3Cl)s2)cc(N2CCN(CCO)CC2)n1	-11.9%	
CCN(CC)CCOc1ccc(Cc2ccccc2)cc1		inactive
CC(S)C(=O)NCC(=O)O (centres undefined)	-6.41%	
COCCCOc1ccnc(CS(=O)c2nc3ccccc3[nH]2)c1C (centres undefined)	-0.179%	
Cn1c(NCCN(CCO)CCCc2ccc([N+](=O)[O-])cc2)cc(=O)n(C)c1=O	-11.3%	
Nc1nc(Cl)nc2c1ncn2[C@H]1C[C@H](O)[C@@H](CO)O1	-5.78%	
CCOC(=O)c1c(C)n(C)c2ccc(O)cc12	-6.86%	
COC(=O)[C@H](Cc1ccccc1)NC(=O)[C@@H](N)CC(=O)O (H-Asp-Phe-OMe)	-2.36%	
c1ccc2[nH]c(-c3cscn3)nc2c1		inactive
COC1=C(OC)C(=O)C(CCCCCCCCCCO)=C(C)C1=O	-12.5%	
